# From PubChem BioAssay AID504834 (National Center for Advancing Translational Sciences (NCATS), 2011)
# In all, about 320,000 compounds went through this assay and about 22,000 (6.9%) were called active. Not shown: some 27% with an inconclusive outcome. Calls come from the whole dose curve; as a rule, active = well fitted inhibition curve with a large enough effect; inconclusive = small, poorly fitted or top-dose-only effect, or another doubt; inactive = no such curve, though single readings can be large or run the other way. The full list was thinned out, with actives kept by preference.
# Assay: Primary qHTS for delayed death inhibitors of the malarial parasite plastid, 96 hour incubation
# Details: P. falciparum luciferase reporter growth; series mostly up to 28.7 µM; activity change, negative = inhibition: at the top concentration
# How it was run: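 Two-generation exposure (96 h) targets delayed-death phenotype. Reporter parasites carrying integrated firefly luciferase, in red cells at 2% hematocrit and 0.05% parasitemia final, kept at 37 C, 5% CO2; luminescence loss indicates inhibition.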
# % is set by controls: 0 for no effect and ±100 for the full control effect; potency is the fitted concentration of half-maximal effect.
SMILES,"activity change, negative = inhibition",Potency
CC1CC(C)CN(CCCNC(=O)Cn2ncc3c([nH]c4ccccc43)c2=O)C1 (stereo unspecified),13.4% (inactive),
CC(=O)Nc1ccc(NC(=O)CSc2nnnn2C2CCCCC2)cc1,7.18% (inactive),
CCNC(=O)N1CCCC(C(=O)c2ccc(-c3ccccc3)cc2)C1 (stereo unspecified),,10.4 µM (active)
Cc1nonc1C1CCCN1C(=O)c1cc(COc2cccc(C(F)(F)F)c2)on1 (stereo unspecified),14.5% (inactive),
C/C(=N\N=C(N)N)c1ccc(Cl)cc1,,4.15 µM (active)
O=C(Nc1ccccc1)N1CCN(Cc2ccccc2)CC1,20% (inactive),
O=C(N/N=C/c1ccco1)c1csc2c1CCCC2,1.77% (inactive),
COc1ccc(C(CNC(=O)c2ccc(S(=O)(=O)Nc3ccccc3F)cc2)N(C)C)cc1 (stereo unspecified),-20% (inactive),
Cc1c(S(=O)(=O)N2CC(C)CC(C)C2)c(=O)n(C)c(=O)n1C (stereo unspecified),17.7% (inactive),
CCOC(=O)C1=C(N)N2C(=O)C(C)SC2=C(C(=O)OCC)C1c1cc(OC)c(OC)c(OC)c1 (stereo unspecified),-1.9% (inactive),
O=C(NCc1ccc2c(c1)OCO2)C(=O)NCC1OCCN1S(=O)(=O)c1ccc(F)cc1 (stereo unspecified),-14.7% (inactive),
O=C1C2CCCN2C(=O)N1CCCCN1CCN(c2cccc(C(F)(F)F)c2)CC1 (stereo unspecified),,13.1 µM (active)
O=S(=O)(c1ccc(Br)cc1)N1CCC(c2nc3ccccc3[nH]2)CC1,36.7% (inactive),
COc1ccccc1NC(=O)C(C)OC(=O)CC1CCCC1 (stereo unspecified),30.8% (inactive),
N#Cc1cccc(CSc2ncnc(N)n2)c1,2.96% (inactive),
CCOC(=O)CSc1nc2ccc(C)cc2n2cnnc12,-4.99% (inactive),
COc1ccccc1Oc1nc(-c2cccnc2)nc2ccccc12,-24.1% (inactive),
COc1ccc(C(=O)NC(=S)NC2CCCCC2)cc1,-0.349% (inactive),
CCOC(=O)c1cc(Sc2ccccc2N)cc(C(=O)OCC)n1,-16.9% (inactive),
COc1cc(Cl)c(S(=O)(=O)n2cnc(C)c2)cc1Cl,13.2% (inactive),
CCc1ccc(-c2nn(-c3ccccc3C)cc2C(=O)N2CCN(C3CCS(=O)(=O)C3)CC2)cc1 (stereo unspecified),-29% (inactive),
Cc1ccc(S(=O)(=O)c2c(N)n(C)c3nc4ccccc4nc23)cc1,,0.928 µM (active)
CN1CCN(S(=O)(=O)c2cccc(C(=O)N3CCc4ccccc43)c2)CC1,-2.85% (inactive),
Cc1ccc(NS(=O)(=O)c2c(C)[nH]c(C)c2C(=O)N2CCCCC2)c(C)c1,-29.1% (inactive),
COc1ccc([N+](=O)[O-])cc1N(CC(O)CN(CC(C)C)CC(C)C)S(=O)(=O)c1ccc(C)cc1 (stereo unspecified),-6.94% (inactive),
CC(NC(=O)c1ccco1)c1ccc2c(c1)OCO2 (stereo unspecified),-13.1% (inactive),

SMILES,"activity change, negative = inhibition",Potency
COc1cccc(NC(=O)COC(=O)/C=C/c2ccco2)c1,-5.91% (inactive),
COc1ccc(NC(=S)Nc2ccccc2Cl)cn1,30.6% (inactive),
Cc1onc(-c2c(F)cccc2Cl)c1C(=O)N(C)CC(=O)Nc1cccc(F)c1,-17.1% (inactive),
CC(=O)OCCOCn1cnn2c(=O)c(Br)c(C)nc12,38.7% (inactive),
Cc1cc(OCCCC(=O)NCCN2C(=O)S/C(=C\c3cccnc3)C2=O)ccc1Cl,,11.7 µM (active)
COc1cc(C(=O)OC2CCOC2=O)c([N+](=O)[O-])cc1OC (stereo unspecified),15% (inactive),
CSc1cccc(NC(=O)CN2C(=O)COc3ccc(S(=O)(=O)N4CCOCC4)cc32)c1,8.78% (inactive),
Cc1cc(-c2ccc(S(=O)(=O)N3CCN(c4cccc(C(F)(F)F)c4)CC3)s2)on1,,13.1 µM (active)
Cc1nc(C(=O)NCc2ccccc2)sc1C1(C)CC(c2cccnc2)=NO1 (stereo unspecified),-1.98% (inactive),
CC(C)Nc1nnc(SC(C)C(=O)N(C)C2CCCCC2)s1 (stereo unspecified),-6.33% (inactive),
Cc1cc(C)cc(NC(=S)NCCCN2CCOCC2)c1,2.48% (inactive),
COc1ccccc1N=C1SCCCN1C,-24.4% (inactive),
CCC(C)C(N=C1NS(=O)(=O)c2ccccc21)C(=O)N1CCC(C)CC1 (stereo unspecified),80.9% (inactive),
CC[C@H]1CN2CCc3cc(OC)c(OC)cc3[C@@H]2C[C@@H]1C[C@H]1NCCc2cc(OC)c(OC)cc21,,0.0738 µM (active)
C=CCOc1ccc(/C=C/C(=O)OCC(=O)NC2CCCCCC2)cc1,29.7% (inactive),
CC(C)(c1ccccc1)c1ccc(OCCN)cc1,27.9% (inactive),
Cc1cc(C)n2nc(C(=O)OC(C)C(=O)c3cc(C)c(C)cc3C)nc2n1 (stereo unspecified),46.2% (inactive),
CC1CCC(CN2CCN=C2N(C)C)CC1 (stereo unspecified),3.19% (inactive),
Cn1c(SCC(=O)OC2CCCCC2)nnc1-c1ccc(S(=O)(=O)N2CCCC2)cc1,,2.33 µM (active)
O=C(NC(=S)Nc1ccc(S(=O)(=O)Nc2ncccn2)cc1)c1cccc(Br)c1,-13.4% (inactive),
CCOc1ccc(NC(=O)CN(C)C(=O)CSc2ccccc2)cc1OCC,17.1% (inactive),
Cc1ccc(CNC(=O)c2cccc3c2C(=O)c2ccc(N4CCC(C)CC4)cc2S3(=O)=O)cc1,3.93% (inactive),
CCOc1ccc(NC(=O)c2ccc(NC(=O)CN3C(=O)C(=O)N(CC(C)C)C3=O)cc2)cc1,70.2% (inactive),
COc1ccc(S(=O)(=O)N2CCOC23CCN(S(=O)(=O)c2ccc([N+](=O)[O-])cc2)CC3)cc1,,11.7 µM (active)
CSc1nnc(C2CCCN(CC(=O)Nc3ccccc3N3CCOCC3)C2)n1C(C)C (stereo unspecified),-0.457% (inactive),
